Data published in the OligoGym collection.

Key:
Test in all cases: pooled miR-30 sensor sort-seq; sequence = guide strand
Details in all cases: shRNA
RPS28 = biological target: RPS28
RPS27 = biological target: RPS27
RTTN = biological target: RTTN
RYR2 = biological target: RYR2
SASH1 = biological target: SASH1
SCGB1D4 = biological target: SCGB1D4
SEZ6L = biological target: SEZ6L
SH3YL1 = biological target: SH3YL1
SLC16A5 = biological target: SLC16A5
SLC17A8 = biological target: SLC17A8
SLC20A1 = biological target: SLC20A1
SLC17A2 = biological target: SLC17A2
SLC13A5 = biological target: SLC13A5
Note: reference of the scale not given here.

Sequence TCGCTCTGACTCCAAAAGGGTG has a sensor-assay potency score (higher = more potent) (RPS28) of -1.7.

With TTTACATTGCGGATGATGGATC the sensor-assay potency score (higher = more potent) (RPS28) was -1.07.

For TTGCTTTTCCTCCTGTAGGCTG, the sensor-assay potency score (higher = more potent) (RPS27) was -0.847.

TCGGCTCGTGTCGTCCATGAAT showed a sensor-assay potency score (higher = more potent) (RPS28) of -1.75.

Sequence TATCATCTGTTTCTTCTCGTGC has a sensor-assay potency score (higher = more potent) (RTTN) of 0.159.

TTAATAACCAGCTCTCTTCTGT was tested, and the sensor-assay potency score (higher = more potent) (RTTN) was 0.265.

TTTTGTACTCGGTTCCACCTGA showed a sensor-assay potency score (higher = more potent) (RYR2) of 0.606.

In the case of TTGCAGTCCACAACCAGCCAAA, the sensor-assay potency score (higher = more potent) (RYR2) is reported as -1.35.

In the case of TATTTTTTAGACATTCTCTTTC, the sensor-assay potency score (higher = more potent) (SASH1) is reported as -0.235.

Sequence AAGTTTGGCAACTTGGAGGTTT has a sensor-assay potency score (higher = more potent) (SCGB1D4) of -0.0937.

TTGGAGAAGCTCACACTGCAGA showed a sensor-assay potency score (higher = more potent) (SEZ6L) of -0.466.

For TAGACTGTCACGTTGTATGTGC, the sensor-assay potency score (higher = more potent) (SEZ6L) was 0.1.

Work on TAACTGTGATTCTGTCTCCAGC yielded a sensor-assay potency score (higher = more potent) (SH3YL1) of -0.946.

In the case of TAGAAAACATAGCTAAAGTTGT, the sensor-assay potency score (higher = more potent) (SLC16A5) is reported as -0.585.

Sequence TACAACGATTGTCATAACCATG has a sensor-assay potency score (higher = more potent) (SLC17A8) of -1.63.

TTTCCATCAACATATACGGTGC gave a sensor-assay potency score (higher = more potent) (SLC17A8) of -0.418.

For TAACAAAGTAACCTCCTACTTT, the sensor-assay potency score (higher = more potent) (SLC16A5) was 0.00812.

Sequence TAGCACAAGTAACACTTCCCTC has a sensor-assay potency score (higher = more potent) (SLC20A1) of -0.562.

With TATATTATTGTGATTTCCCTGA the sensor-assay potency score (higher = more potent) (SLC17A8) was 0.059.

Work on TTATGGGGACAGCTCGTCCAGG yielded a sensor-assay potency score (higher = more potent) (SLC17A2) of -1.25.

Sequence TTATGTTCATTATGACTCCTGT has a sensor-assay potency score (higher = more potent) (SLC13A5) of 0.0164.

For TAGCTAAAGTTGTTGGTGGCGT, the sensor-assay potency score (higher = more potent) (SLC16A5) was -0.44.

For TATGAGGAACACATTCTGCCAT, the sensor-assay potency score (higher = more potent) (SLC17A8) was 0.122.

Work on TAAATCTATAATTTTTTCCGTA yielded a sensor-assay potency score (higher = more potent) (SLC17A8) of -0.398.

TTTTTTGCTCCAAATATCCCTG gave a sensor-assay potency score (higher = more potent) (SLC17A2) of -0.408.

AAATTGTACAGCTTGCAGCAGC gave a sensor-assay potency score (higher = more potent) (SLC17A2) of -0.887.

ATGAGGAACACATTCTGCCATT showed a sensor-assay potency score (higher = more potent) (SLC17A8) of -1.42.

TTGCAGTTCAGTGAAGAAGATG showed a sensor-assay potency score (higher = more potent) (SLC16A5) of -1.64.

TTGCTTGGCCTGCAGTACCGCC was tested, and the sensor-assay potency score (higher = more potent) (SLC16A5) was -1.47.

In the case of TTGAGCAGGAGTGCCAGGCTGA, the sensor-assay potency score (higher = more potent) (SLC16A5) is reported as -0.145.
